In PubChem BioAssay (NCATS):
Inconclusive results are not listed. Activity calls are given as the source filed them. Calls follow the shape of the dose curve; as a rule, active = well fitted curve in the direction sought with a large enough effect; inconclusive = small, poorly fitted or top-dose-only effect, or another doubt; inactive = no such curve, though single readings can be large; an effect the other way counts as inactive or inconclusive.

How the values were obtained:
[1] = system: HACAT; test: qHTS assay to identify novel small-molecules to repurpose for Merkel cell carcinoma treatment (AID 1296009); conditions: MCC and control cell lines, CellTiter-Glo viability, 72 h; at 44.8 µM (top of the series) unless noted; also: nearly all actives have a fitted effect of over 60% in size
How it was run: (§1)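 Luminescence from CellTiter-Glo, read 10 min after addition at room temperature, reported viability following a 72 hr, 37 degree celsius treatment with NPC or MIPE compounds in titration; values normalized to plate controls.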

[2] = system: MCC-13; test: as above; conditions: MCC and control cell lines, CellTiter-Glo viability, 72 h; series mostly up to 46 µM
How it was run: as §1

[3] = system: MCC-26; test: as above; conditions: MCC and control cell lines, CellTiter-Glo viability, 72 h; series mostly up to 46 µM
How it was run: as §1

[4] = system: MKL-1; test: as above; conditions: MCC and control cell lines, CellTiter-Glo viability, 72 h; series mostly up to 46 µM
How it was run: as §1

[5] = system: MKL-2; test: as above; conditions: MCC and control cell lines, CellTiter-Glo viability, 72 h; series mostly up to 46 µM
How it was run: as §1

[6] = system: UISO; test: as above; conditions: MCC and control cell lines, CellTiter-Glo viability, 72 h; series mostly up to 46 µM
How it was run: as §1

[7] = system: WaGa; test: as above; conditions: MCC and control cell lines, CellTiter-Glo viability, 72 h; series mostly up to 46 µM
How it was run: as §1

[8] = system: C33A; test: Primary qHTS to identify gynecologic anti-cancer compounds using libraries of approved drugs and bioactive compounds (AID 1345084); conditions: Gynecologic cancer cell panel viability, ATPlite luminescence, 48 h; series mostly up to 57.5 µM; also: nearly all actives have a fitted effect of over 55% in size
How it was run: (§2)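 48 h compound exposure at 37 C, 5% CO2; five-point qHTS. ATPlite luminescence readout of cell ATP.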

[9] = system: CASKI; test: as above; conditions: Gynecologic cancer cell panel viability, ATPlite luminescence, 48 h; series mostly up to 57.5 µM
How it was run: as §2

[10] = system: Es-2; test: as above; conditions: Gynecologic cancer cell panel viability, ATPlite luminescence, 48 h; series mostly up to 57.5 µM
How it was run: as §2

[11] = system: HeLa; test: as above; conditions: Gynecologic cancer cell panel viability, ATPlite luminescence, 48 h; series mostly up to 57.5 µM
How it was run: as §2

[12] = system: Hek293T; test: as above; conditions: Gynecologic cancer cell panel viability, ATPlite luminescence, 48 h, control line for the selectivity index; series mostly up to 57.5 µM
How it was run: as §2

[13] = system: JEG-3; test: as above; conditions: Gynecologic cancer cell panel viability, ATPlite luminescence, 48 h; series mostly up to 57.5 µM
How it was run: as §2

[14] = system: OV90; test: as above; conditions: Gynecologic cancer cell panel viability, ATPlite luminescence, 48 h; series mostly up to 57.5 µM
How it was run: as §2

[15] = system: PA-1; test: as above; conditions: Gynecologic cancer cell panel viability, ATPlite luminescence, 48 h; series mostly up to 57.5 µM
How it was run: as §2

[16] = system: SKOV3; test: as above; conditions: Gynecologic cancer cell panel viability, ATPlite luminescence, 48 h; series mostly up to 57.5 µM
How it was run: as §2

[17] = system: Tov-21-G; test: as above; conditions: Gynecologic cancer cell panel viability, ATPlite luminescence, 48 h; series mostly up to 57.5 µM
How it was run: as §2

[18] = system: CAOV3; test: as above; conditions: Gynecologic cancer cell panel viability, ATPlite luminescence, 48 h; series mostly up to 57.5 µM
How it was run: as §2

[19] = system: NIH3T3; test: qHTS assay to identify novel small-molecules to repurpose for Merkel cell carcinoma treatment (AID 1296009); conditions: MCC and control cell lines, CellTiter-Glo viability, 72 h; at 44.8 µM (top of the series) unless noted; also: nearly all actives have a fitted effect of over 60% in size
How it was run: as §1

[20] = system: HEK293T; test: as above; conditions: MCC and control cell lines, CellTiter-Glo viability, 72 h; at 44.8 µM (top of the series)
How it was run: as §1

Measured: Potency
Potency is read from the fitted curve at half-maximal effect.

O=C(Nc1c(Cl)cncc1Cl)c1ccc(OC(F)F)c(OCC2CC2)c1
inactive: [1] | [2] | [3] | [4] | [5] | [6] | [7]

CNC(=O)c1ccc2cc(C3(O)CCn4cncc43)ccc2c1 (centres undefined)
not listed: [18] | [19] | [20]
inactive: all other assays above

CC=C(C)C(=O)O[C@H]1C(C)=C[C@]23C(=O)[C@@H](C=C(CO)[C@@H](O)[C@]12O)[C@H]1[C@@H](C[C@H]3C)C1(C)C
inactive: [1] | [2] | [3] | [4] | [5] | [7]

N#Cc1ccc(NC(=O)Nc2ccccc2Br)c2n[nH]nc12
inactive: [1] | [2] | [3] | [4] | [5] | [6] | [7]

CCN(CC)C(=O)c1ccc(O)c(OC)c1
not listed: [19] | [20]
inactive: all other assays above

Cn1c(N2CCCCS2(=O)=O)nc(C(=O)NCc2ccc(F)cc2)c(O)c1=O
not listed: [20]
inactive: all other assays above

CC(C(=O)O)c1ccc(-c2ccccc2)c(F)c1 (centres undefined)
inactive: [1] | [2] | [3] | [4] | [5] | [6] | [7]

CC1CCC(C(=O)N(c2cc(C#CC(C)(C)C)sc2C(=O)O)C2CCC(O)CC2)CC1 (centres undefined)
not listed: [9] | [13] | [16] | [20]
inactive: all other assays above

COc1ccc(-c2coc3cc(O)ccc3c2=O)cc1
inactive: [1] | [2] | [3] | [4] | [5] | [6] | [7]

Cc1ccc([C@@H]2O[C@H](CO)[C@@H](O)[C@H](O)[C@@H]2O)cc1Cc1ccc(-c2ccc(F)cc2)s1
inactive: [1] | [2] | [3] | [4] | [5] | [19] | [6] | [7]

c1cc(-c2sc(-c3ccncc3)c(-c3ccncc3)c2-c2ccncc2)ccn1
inactive: [1] | [2] | [3] | [4] | [5] | [7]

COc1cccc([C@@H](C)NCCCc2ccccc2Cl)c1
inactive: [1] | [2] | [3] | [4] | [19] | [6] | [7]

COc1ccc2c3c1OC1C[C@@H](O)C=C[C@@]31CCN(C)C2 (some centres undefined)
inactive: [1] | [2] | [3] | [4] | [5] | [6] | [7]

C=C1C(=O)OC2C=C(C)CCC=C(C)CCC12 (centres undefined)
inactive: [1] | [2] | [3] | [4] | [6]

CC(C)(C)COc1ccc(-n2cc(C(=O)O)cn2)cc1C#N
inactive: [1] | [2] | [3] | [4] | [5] | [6] | [7]

Cc1cccc(Nc2nc(-c3ccncc3)cs2)c1
inactive: [1] | [2] | [3] | [4] | [5] | [7] | [8] | [10] | [11] | [17]
active: [6] 0.935 µM

COc1cc(NC(=O)c2ccc(-c3ccc(Cl)cc3)o2)cc(OC)c1
inactive: [1] | [2] | [3] | [4] | [5] | [6] | [7]

Cc1c[nH]c(C=C2C(=O)Nc3ccccc32)c1CCC(=O)O
inactive: [1] | [2] | [3] | [4] | [5] | [7]

COC(=O)[C@@H]1[C@H]2C[C@H]3c4[nH]c5ccccc5c4CCN3C[C@@H]2CC[C@@H]1O
not listed: [18] | [20]
inactive: all other assays above

Cc1ccc(Nc2cc(-c3cccc(N4C(=O)c5ccccc5C4=O)c3)ncn2)cc1NS(C)(=O)=O
not listed: [12] | [13] | [15] | [18] | [20]
inactive: all other assays above

N[C@@]1(C(=O)O)CS(=O)(=O)[C@H]2[C@H](C(=O)O)[C@H]21
inactive: [1] | [2] | [3] | [4] | [5] | [6] | [7]

O=C(O)Cc1cccc2ccccc12
not listed: [18] | [19] | [20]
inactive: all other assays above

O=C(O)c1cc(O)c2c(c1)C(=O)c1cccc(O)c1C2=O
inactive: [1] inactive [at 92 µM] | [2] | [3] | [4] | [5] | [7]

O=C1Nc2ccc(Cl)cc2C(C#CC2CC2)(C(F)(F)F)O1 (centres undefined)
inactive: [1] | [2] | [3] | [4] | [5] | [6] | [7]

Clc1ccc(-c2nc3sccn3c2C=NOCc2ccc(Cl)c(Cl)c2)cc1
inactive: [1] | [2] | [3] | [4] | [5] | [6] | [7]

CN1C[C@H]2c3ccccc3Oc3ccc(Cl)cc3[C@@H]2C1
not listed: [10] | [12] | [14] | [16] | [18] | [19] | [20]
inactive: all other assays above

Cc1ccccc1C(C(=O)NC1CCCCC1)N(C(=O)Cn1ccnc1C)c1cccc(F)c1 (centres undefined)
not listed: [18] | [19] | [20]
inactive: all other assays above

O=C(O)CCc1nc(-c2ccccc2)c(-c2ccccc2)o1
not listed: [5] | [20]
inactive: all other assays above

O=C(O)c1ccccc1C(=O)Nc1ccc(-c2ccccc2)cc1
active: [16] 25.1 µM
inactive: [1] | [2] | [3] | [4] | [5] | [19] | [6] | [7] | [8]

CS(=O)(=O)N(Cc1ccco1)CC(O)Cn1c2ccccc2c2ccccc21 (centres undefined)
not listed: [6] | [18] | [19] | [20]
inactive: all other assays above

COC(=O)N[C@H](C(=O)N1CCC[C@@H]1c1ncc(-c2ccc(-c3ccc(-c4cnc([C@@H]5CCCN5C(=O)[C@@H](NC(=O)OC)C(C)C)[nH]4)cc3)cc2)[nH]1)C(C)C
inactive: [1] | [2] | [3] | [4] | [5] | [6] | [7]

CC(C)(C)c1cc(C(=O)O)c(NC(=O)Nc2ccc3[nH]ncc3c2)s1
not listed: [9] | [20]
inactive: all other assays above

CC1(C)CCC[C@@]2(C)[C@@H]1CC[C@@]1(C)OC(=O)C[C@H]21
inactive: [1] | [2] | [3] | [4] | [5] | [6] | [7]

O=C(NC1CCOCC1)c1ccc(-c2cc(-c3cn[nH]c3-c3ccccn3)ccn2)cc1
not listed: [18] | [19] | [20]
inactive: all other assays above

c1ccc2c(Cc3c[nH]c4ccccc34)c[nH]c2c1
active: [6] 0.469 µM
inactive: [1] | [2] | [3] | [4] | [7]

OC[C@H]1O[C@@H](n2cnc3c2NC=NC[C@@H]3O)C[C@H]1O
inactive: [20] | [2] | [3] | [4] | [5] | [19] | [6] | [7]

COc1ccc2cc(-c3nc(-c4ccc(S(C)=O)cc4)[nH]c3-c3ccncc3)ccc2c1 (centres undefined)
not listed: [3] | [5] | [16] | [18] | [19] | [20]
inactive: all other assays above

CO[C@H]1C[C@@H]2CC[C@@H](C)[C@@](O)(O2)C(=O)C(=O)N2CCCC[C@@H]2C(=O)O[C@H]([C@@H](C)C[C@@H]2CC[C@H](O)[C@H](OC)C2)CC(=O)[C@H](C)C=C(C)[C@@H](O)[C@@H](OC)C(=O)[C@H](C)C[C@H](C)C=CC=CC=C1C
inactive: [1] | [2] | [3] | [19] inactive; activator | [6]

CC(=O)N[C@@H](CS)C(=O)O
not listed: [1]
inactive: all other assays above

CNC1CCC(N(Cc2cccc(-c3ccncc3)c2)C(=O)c2sc3c(F)ccc(F)c3c2Cl)CC1 (centres undefined)
inactive: [1] | [2] | [3] | [7] | [8] | [9] | [11] | [13] | [16]

O=C(NCc1ccccc1)c1csc(Nc2ccncn2)n1
inactive: [1] | [8] | [9] | [10] | [11] | [12] | [13] | [14] | [15]
active: [4] 8.33 µM | [6] 23.5 µM

C[N+](C)(C)CCCCCC[N+](C)(C)C
not listed: [1]
inactive: all other assays above
